PubChem BioAssay (Tox21)
Values without a mark were called inactive. Records with an inconclusive call do not appear. Where a call stands in place of a potency, no number is given. Activity calls are given as the source filed them. Unless noted, calls follow the shape of the dose curve; as a rule, active = well fitted curve in the direction sought with a large enough effect in the repeat runs; inconclusive = weak or mixed curves; inactive = no such curve, though single readings can be large; an effect the other way counts as inactive or inconclusive.

Columns and labels:
[1] = qHTS assay to identify small molecule agonists of the estrogen receptor alpha (ER-alpha) signaling pathway in the presence of an antagonist - cell viability counter screen (AID 1259386);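 also: series mostly up to about 92 µM; cells exposed to compounds for 22 h at 37 °C before the viability read; nearly all actives have a fitted effect of over 30% in size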
Summary of the method: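 VM7Luc4E2 cells (endogenous full-length ER-alpha, 4×ERE-luciferase) were held 5 days in phenol red-free medium with 10% charcoal-stripped FBS, plated, then given 10.0nM ICI-182,780 and compounds at 15 concentrations for 22hr at 37C; viability read by CellTiter-Fluor fluorescence.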

[2] = qHTS assay to identify small molecule antagonists of the progesterone receptor (PR) signaling pathway - cell viability counter screen (AID 1346798); also: series mostly up to about 92 µM; nearly all actives have a fitted effect of over 50% in size
Summary of the method: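 PR-UAS-bla HEK293T cells in medium with 2% charcoal-stripped FBS were treated with compounds plus R5020 for 16 hr at 37C. Cell viability was then read by CellTiter-Glo luminescence after 30 min at room temperature in the same wells.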

[3] = qHTS assay to identify small molecule agonists of the progesterone receptor (PR) signaling pathway - cell viability counter screen (AID 1346799; calls by dose curve; also: nearly all actives have a fitted effect of over 45% in size)
Summary of the method: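 PR-UAS-bla HEK293T cells, 3,000 per well in medium with 2% charcoal-stripped FBS, were preincubated 6 hr at 37C, then exposed to compounds for 16 hr; viability was read as CellTiter-Glo luminescence after 30 min at room temperature.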

[4] = qHTS assay to identify small molecule antagonists of the TGF-beta/Smad signaling pathway - cell viability counter screen (AID 1346824); also: nearly all actives have a fitted effect of over 50% in size
Summary of the method: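 Cytotoxicity counter-screen run in the same wells as the beta-lactamase Smad reporter read: CellTiter-Glo luminescence after 30 min at room temperature. HEK 293T SBE-bla cells had 5 hr compound exposure at 37 C with TGF-beta1 (0.25 ng/mL stock).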

[5] = qHTS assay to identify small molecule agonists of the TGF-beta/Smad signaling pathway - cell viability counter screen (AID 1346829); also: top concentration of the series differs between compounds; nearly all actives have a fitted effect of over 45% in size
Summary of the method: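 In parallel with the Smad reporter read, viability of HEK 293T cells stably carrying SBE-bla is quantified by ATP luminescence following 5 hr compound treatment.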

[6] = qHTS assay to identify small molecule agonists of the TGF-beta/Smad signaling pathway (AID 1346859; active = well fitted activation curve with a large enough effect in the signal ratio in the repeat runs, not every such curve was filed as active; the % refers to the signal ratio; also: series mostly up to about 77 µM)
Summary of the method: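 HEK 293T cells stably carrying a beta-lactamase reporter driven by the Smad binding element were seeded overnight, exposed to DMSO-dissolved compounds for 5 hr at 37 C, 5% CO2, then loaded with FRET substrate for 2 hr at room temperature.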

[7] = Human pregnane X receptor (PXR) small molecule agonists, qHTS cell viability counter screen (AID 1346977); also: nearly all actives have a fitted effect of over 50% in size
Summary of the method: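 PXR-Luc HepG2 cells in medium with 5% charcoal-stripped FBS were pre-incubated 5hr, then exposed to compounds for 24hr at 37C. Viability was read in the same wells by CellTiter-Fluor fluorescence, reagent added after 23hr with a 1hr incubation.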

[8] = Caspase-3/7 induction in HepG2 cells by small molecules, qHTS assay (AID 1346978); also: nearly all actives have a fitted effect of over 15% in size
Summary of the method: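 Caspase-3/7 induction was measured by Caspase-Glo 3/7 luminescence (30 min, room temperature) after a 17 hr compound exposure of wild-type HepG2 cells seeded at 2,000 per well and pre-incubated 5 hr.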

[9] = Caspase-3/7 induction in CHO-K1 cells by small molecules, qHTS cell viability counter screen (AID 1346979); also: nearly all actives have a fitted effect of over 35% in size; also: potency is read from the fitted curve at half-maximal effect
Summary of the method: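 Wild-type CHO-K1 cells were seeded at 1,500 per well, rested 5hr at 37 C, then exposed to compounds in DMSO. After 16hr, CellTiter-Fluor reagent was added and fluorescence read 1hr later as the viability measure.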

[10] = Caspase-3/7 induction in CHO-K1 cells by small molecules, qHTS assay (AID 1346980); also: nearly all actives have a fitted effect of over 15% in size
Summary of the method: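 Luminescent Caspase-Glo 3/7 read (30min, room temperature) quantified apoptosis induction. Cells were wild-type CHO-K1, treated with compound for 17hr at 37 C and 5% CO2.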

[11] = Caspase-3/7 induction in HepG2 cells by small molecules, qHTS cell viability counter screen (AID 1346981); also: series mostly up to about 92 µM; nearly all actives have a fitted effect of over 30% in size
Summary of the method: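 Wild-type HepG2 cells (2,000/well) were allowed to settle for 5 hr at 37 C, 5% CO2, then dosed with compounds in DMSO by pin transfer. After 16 hr at 37 C, CellTiter-Fluor was added and fluorescence read 1 hr later.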

[12] = target: Nuclear receptor subfamily 1 group I member 2 (Homo sapiens) (UniProt O75469); assay: Human pregnane X receptor (PXR) small molecule agonists, qHTS assay (AID 1346982); also: nearly all actives have a fitted effect of over 35% in size; also: potency is read from the fitted curve at half-maximal effect
Nuclear receptor subfamily 1 group I member 2 (Homo sapiens), sequence (O75469 whole entry, looked up): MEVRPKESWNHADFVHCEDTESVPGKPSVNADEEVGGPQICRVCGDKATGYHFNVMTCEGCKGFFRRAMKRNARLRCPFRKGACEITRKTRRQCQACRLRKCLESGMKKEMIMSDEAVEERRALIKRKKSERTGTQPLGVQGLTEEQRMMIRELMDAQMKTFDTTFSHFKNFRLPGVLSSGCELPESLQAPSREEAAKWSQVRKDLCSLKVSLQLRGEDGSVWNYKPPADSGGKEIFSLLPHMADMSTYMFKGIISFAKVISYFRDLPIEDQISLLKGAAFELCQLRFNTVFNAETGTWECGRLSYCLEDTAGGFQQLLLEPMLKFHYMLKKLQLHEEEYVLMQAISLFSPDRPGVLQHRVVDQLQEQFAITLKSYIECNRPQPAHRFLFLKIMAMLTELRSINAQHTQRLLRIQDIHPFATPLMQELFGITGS
Summary of the method: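 PXR-Luc HepG2 cells (CYP3A4 promoter-driven luciferase) were seeded in medium with 5% charcoal-stripped FBS, left 5 hr at 37 C, then exposed to compounds in DMSO for 24 hr. Luminescence was read after ONE-Glo addition.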

[13] = target: Acetylcholinesterase (Homo sapiens) (UniProt P22303); assay: Acetylcholinesterase (AChE) small molecule antagonists: colormetric cell-based qHTS assay (AID 1347395; calls by dose curve; also: nearly all actives have a fitted effect of over 30% in size)
Acetylcholinesterase (Homo sapiens), sequence (P22303 whole entry, looked up): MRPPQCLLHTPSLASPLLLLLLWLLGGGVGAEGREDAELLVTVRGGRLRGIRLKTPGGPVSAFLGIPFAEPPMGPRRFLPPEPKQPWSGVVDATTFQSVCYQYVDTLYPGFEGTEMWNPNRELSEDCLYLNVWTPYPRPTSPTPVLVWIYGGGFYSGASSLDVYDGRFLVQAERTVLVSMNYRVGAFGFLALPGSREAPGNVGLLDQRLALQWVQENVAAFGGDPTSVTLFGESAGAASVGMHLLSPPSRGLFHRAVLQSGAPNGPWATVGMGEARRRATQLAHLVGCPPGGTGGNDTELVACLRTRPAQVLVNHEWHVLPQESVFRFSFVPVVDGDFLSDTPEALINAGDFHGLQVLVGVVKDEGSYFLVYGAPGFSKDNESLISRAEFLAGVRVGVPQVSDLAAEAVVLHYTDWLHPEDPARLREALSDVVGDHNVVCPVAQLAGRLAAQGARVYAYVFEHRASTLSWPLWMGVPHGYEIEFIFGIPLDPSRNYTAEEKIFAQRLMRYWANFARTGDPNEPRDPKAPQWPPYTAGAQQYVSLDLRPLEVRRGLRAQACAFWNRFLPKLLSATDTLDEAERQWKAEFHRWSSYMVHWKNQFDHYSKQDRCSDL
Summary of the method: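 SH-SY5Y cells, plated overnight at 37 C, were exposed to compounds for 30 min at 37 C and 5% CO2. Acetylthiocholine plus DTNB was then added, and thiocholine from endogenous AChE was quantified colorimetrically after 90 min at 37 C.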

[14] = target: Progesterone receptor (Homo sapiens) (UniProt P06401); assay: qHTS assay to identify small molecule agonists of the progesterone receptor (PR) signaling pathway (AID 1346784; calls by dose curve; also: nearly all actives have a fitted effect of over 30% in size)
Progesterone receptor (Homo sapiens), sequence (P06401 whole entry, looked up): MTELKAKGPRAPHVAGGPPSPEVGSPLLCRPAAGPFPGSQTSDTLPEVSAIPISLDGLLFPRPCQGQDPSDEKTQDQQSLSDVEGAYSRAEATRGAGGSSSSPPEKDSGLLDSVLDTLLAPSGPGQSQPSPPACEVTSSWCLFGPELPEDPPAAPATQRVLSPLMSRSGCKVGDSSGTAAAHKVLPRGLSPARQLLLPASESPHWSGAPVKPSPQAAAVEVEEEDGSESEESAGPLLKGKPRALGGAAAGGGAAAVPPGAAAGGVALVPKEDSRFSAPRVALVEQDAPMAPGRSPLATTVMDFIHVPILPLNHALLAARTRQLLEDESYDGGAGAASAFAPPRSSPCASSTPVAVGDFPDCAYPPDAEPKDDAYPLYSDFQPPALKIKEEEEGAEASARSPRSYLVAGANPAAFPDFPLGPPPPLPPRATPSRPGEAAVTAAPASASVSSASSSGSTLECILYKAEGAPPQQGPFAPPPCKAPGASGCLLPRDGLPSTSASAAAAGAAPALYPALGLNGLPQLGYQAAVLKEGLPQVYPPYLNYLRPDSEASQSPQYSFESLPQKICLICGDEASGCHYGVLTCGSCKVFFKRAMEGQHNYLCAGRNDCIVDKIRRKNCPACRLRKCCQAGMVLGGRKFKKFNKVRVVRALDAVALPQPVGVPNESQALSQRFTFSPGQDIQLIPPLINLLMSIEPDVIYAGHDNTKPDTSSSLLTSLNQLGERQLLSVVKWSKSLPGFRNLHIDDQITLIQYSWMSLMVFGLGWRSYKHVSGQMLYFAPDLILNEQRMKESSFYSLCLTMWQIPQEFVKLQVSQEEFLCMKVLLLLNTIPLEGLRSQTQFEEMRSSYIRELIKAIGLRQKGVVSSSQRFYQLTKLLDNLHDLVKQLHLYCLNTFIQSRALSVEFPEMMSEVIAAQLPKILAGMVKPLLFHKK
Summary of the method: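 PR-UAS-bla HEK 293T cells carrying a UAS-driven beta-lactamase reporter were seeded in medium with 2% charcoal-stripped FBS, preincubated 6 hr at 37C, then exposed to compounds in DMSO for 16 hr; agonism was read by LiveBLAzer B/G FRET fluorescence.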

[15] = target: Progesterone receptor (Homo sapiens) (UniProt P06401); assay: qHTS assay to identify small molecule antagonists of the progesterone receptor (PR) signaling pathway (AID 1346795; active = well fitted inhibition curve with a large enough effect in the signal ratio in the repeat runs, not every such curve was filed as active; the % refers to the signal ratio)
Summary of the method: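 PR-UAS-bla HEK293T cells carrying a UAS-driven beta-lactamase reporter were plated in medium with 2% charcoal-stripped FBS and rested 6 hr at 37C. Compounds were added with 1 nM R5020 (final) for 16 hr, then FRET substrate loaded 2 hr at room temperature.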

[16] = target: Thyrotropin-releasing hormone receptor (Homo sapiens) (UniProt P34981); assay: qHTS assay to identify small molecule agonists of the thyrotropin-releasing hormone receptor (TRHR) signaling pathway (AID 1346891; calls by dose curve; also: series mostly up to about 58 µM)
Thyrotropin-releasing hormone receptor (Homo sapiens), sequence (P34981 whole entry, looked up): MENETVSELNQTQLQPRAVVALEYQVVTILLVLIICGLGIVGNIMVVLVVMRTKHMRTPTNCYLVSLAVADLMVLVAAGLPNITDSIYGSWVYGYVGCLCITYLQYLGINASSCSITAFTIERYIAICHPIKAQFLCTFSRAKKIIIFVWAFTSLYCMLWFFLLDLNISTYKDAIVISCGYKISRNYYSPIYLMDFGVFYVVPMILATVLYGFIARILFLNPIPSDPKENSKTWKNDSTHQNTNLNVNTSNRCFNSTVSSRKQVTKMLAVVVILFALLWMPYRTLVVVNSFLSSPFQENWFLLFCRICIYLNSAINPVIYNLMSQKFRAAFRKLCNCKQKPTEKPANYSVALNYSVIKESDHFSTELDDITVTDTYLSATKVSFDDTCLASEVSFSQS
Summary of the method: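 TRHR-expressing HEK293 cells were plated 18 h at 37 °C/5% CO2, loaded with calcium dye 2 h at 37 °C, then given compound in DMSO; fluorescence was read kinetically for 3 min at 1 s intervals.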

[17] = target: Thyrotropin-releasing hormone receptor (Homo sapiens) (UniProt P34981); assay: qHTS assay to identify small molecule antagonists of the thyrotropin-releasing hormone receptor (TRHR) signaling pathway (AID 1346877; active = well fitted inhibition curve with a large enough effect in the repeat runs, not every such curve was filed as active; also: series mostly up to about 51 µM)
Summary of the method: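 TRHR-expressing HEK293 cells were seeded, cultured 18 h at 37 °C, then loaded with calcium dye for 2 h. Compounds were pre-incubated 5 min at room temperature before 1 nM TRH (final) was added, and kinetic fluorescence was recorded for 3 min.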

[18] = target: Nuclear receptor subfamily 1 group I member 2 (Rattus norvegicus) (UniProt Q9R1A7); assay: Rat pregnane X receptor (rPXR) activation by small molecules, qHTS assay (AID 1346983); conditions: rPXR luciferase reporter cells, One-Glo luminescence, 24 h; max activation: active compounds read high; also: nearly all actives have a fitted effect of over 20% in size
Nuclear receptor subfamily 1 group I member 2 (Rattus norvegicus), sequence (Q9R1A7 whole entry, looked up): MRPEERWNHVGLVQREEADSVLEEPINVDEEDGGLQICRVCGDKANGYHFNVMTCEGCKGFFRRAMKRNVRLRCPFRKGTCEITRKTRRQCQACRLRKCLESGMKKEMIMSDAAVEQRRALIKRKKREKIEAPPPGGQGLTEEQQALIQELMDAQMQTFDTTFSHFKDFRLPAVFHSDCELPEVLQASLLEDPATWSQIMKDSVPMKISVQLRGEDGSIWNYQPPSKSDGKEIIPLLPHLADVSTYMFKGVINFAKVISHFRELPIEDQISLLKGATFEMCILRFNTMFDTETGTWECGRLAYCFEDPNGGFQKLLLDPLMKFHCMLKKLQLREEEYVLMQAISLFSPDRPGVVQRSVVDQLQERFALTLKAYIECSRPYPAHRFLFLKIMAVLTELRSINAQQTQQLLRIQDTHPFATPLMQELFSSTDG
Summary of the method: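 Luminescent readout (One-Glo luciferase, 30 min room temperature) followed 24 hr compound treatment at 37 C of rPXR cells plated 2,000 per well and preincubated 5hr; qHTS format with compounds delivered in DMSO.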

[19] = target: Nuclear receptor subfamily 1 group I member 2 (Homo sapiens) (UniProt O75469); assay: CYP3A4 induction through human pregnane X receptor (PXR) by small molecules, qHTS assay (AID 1346984); also: nearly all actives have a fitted effect of over 40% in size
Summary of the method: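 DPX-2 cells (HepG2 co-transfected with PXR and CYP3A4 promoter-luciferase) treated with compounds 24 h at 37C; luciferin-IPA CYP3A4 substrate 3uM final added for 3 h, then One-Glo; luminescence read. qHTS format.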

[20] = target: Nuclear receptor subfamily 1 group I member 2 (Homo sapiens) (UniProt O75469); assay: Human pregnane X receptor (PXR) activation by small molecules, qHTS assay (AID 1346985); also: nearly all actives have a fitted effect of over 40% in size
Summary of the method: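 DPX-2 cells (HepG2 co-transfected with a PXR response element and a CYP3A4-promoter luciferase construct) were seeded at 2,000 per well, rested 5 hr at 37C, then exposed to DMSO-dissolved compounds for 24 hr. Activation was read as luciferase luminescence.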

Row | SMILES | Potency [1] | Potency [2] | Potency [3] | Potency [4] | outcome [5] | outcome [6] | Potency [7] | Potency [8] | Potency [9] | Potency [10] | Potency [11] | Potency [12] | Potency [13] | Potency [14] | Potency [15] | outcome [16] | outcome [17] | max activation [18] [%] | Potency [19] | Potency [20]
1 | CC(=O)C(Cl)Cl | inactive | inactive | inactive | inactive | inactive | inactive | inactive | inactive | inactive | inactive | inactive | inactive | inactive |  |  |  |  |  |  | 
2 | N#Cc1c(Cl)cccc1Cl |  | inactive | inactive | inactive | inactive | inactive | inactive | inactive |  | inactive | inactive | inactive | inactive | inactive | inactive | inactive |  |  |  | 
3 | COc1cc(OC)nc(NC(=O)NS(=O)(=O)c2ncccc2OCC(F)(F)F)n1 |  | inactive | inactive | inactive | inactive | inactive | inactive | inactive | inactive | inactive | inactive | inactive | inactive | inactive | inactive |  |  |  |  | 
4 | Nc1cc2c3c(c1)C(c1ccccc1)=N[C@@H](NC(=O)c1cccnc1)C(=O)N3CC2 | inactive |  |  | inactive | inactive | inactive | inactive | inactive |  | inactive | inactive | 61.1 µM (active) | inactive |  | inactive |  |  |  |  | 
5 | O=C1OC(=O)C2C1C1(Cl)C(Cl)=C(Cl)C2(Cl)C1(Cl)Cl (stereo unspecified) | inactive | inactive | inactive | inactive | inactive | inactive | inactive | inactive | inactive | inactive | inactive | inactive | inactive |  |  |  | inactive |  |  | 
6 | CCC(C)(C)c1cc(-n2nc3ccccc3n2)c(O)c(C(C)(C)CC)c1 | inactive | inactive |  | inactive | inactive | inactive | inactive | inactive | inactive | inactive | inactive | 69.6 µM (active) | inactive |  |  |  |  |  |  | 
7 | COc1cccc(C(=O)NN(C(=O)c2cc(C)cc(C)c2)C(C)(C)C)c1C |  | inactive |  | inactive | inactive | inactive | inactive | inactive | 61.1 µM (active) | inactive |  | inactive | inactive | inactive | inactive | inactive | inactive |  |  | 
8 | CCCCOC(=O)[C@@H](C)Oc1ccc(Oc2ccc(C#N)cc2F)cc1 | inactive | inactive | inactive | inactive | inactive |  | inactive | inactive | inactive | inactive | inactive | inactive | inactive |  |  | inactive | inactive |  |  | 
9 | O=C(O)c1ccc2[nH]cc(CCCCN3CC=C(c4ccccc4)CC3)c2c1 |  | inactive | inactive | inactive | inactive | inactive | inactive | inactive |  | inactive | inactive |  | inactive | inactive | inactive |  |  | -0.864 | inactive | inactive
